The structures appear in SMILES notation. This is part of a sample that, as a whole, favours compounds with a hit. Of some 83,000 tested, about 20% had one in any assay.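 The test compound was applied at a single concentration to cells in 96-well plates for 48 hours, and percent growth was recorded.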 A number with no mark means an inactive call. Active and inactive are the calls of the source. Rule for the calls: active = growth percent below 10; inactive = the rest.

In the assay the test system is CCRF-CEM leukemia. Description: NCI-60 one-dose screen, 48 h (100 = growth as untreated, 0 = no growth, -100 = all killed). Conditions: 10 µM unless noted.
As to `O=C(O)c1nn(-c2ccc(Cl)cc2)nc1N1CCCC1`, the growth was 100%. The result for `COCCNC(=O)Cc1cc(-c2ccc(Cl)cc2)n(-c2ccccc2)c1C` reads 88.1%. In the case of `O=C(Nc1ccc(Oc2cccc(F)c2)c(Cl)c1)c1cnccn1`, the growth is 18.4%. The result for `CC(=O)[C@H]1CC[C@]2(C)[C@@H]1CC[C@@H]1[C@@]3(C)C/C(=C/c4cccnc4)C(=O)C(C)(C)[C@@H]3CC[C@]12C` reads 31.7%; that for `C=C(C)Cn1c(SCC(=O)c2cccs2)nc2sc3c(c2c1=O)CCCC3`, 40%. The figure for `Cc1ccc(C(=O)Nc2ccc(CN3CCN(C)CC3)c(C(F)(F)F)c2)cc1C#Cc1cnc(N)c2ccccc12` is -15.7% (active). The result for `COc1cc(C2CC(c3cccc(Nc4ccncc4)c3)=Nc3c(N)ncnc3N2)cc(OC)c1OC` (stereo not drawn) reads 73.2%.

As for `CO[C@]12C=C/C(=C(/C(=O)OCc3cccnc3)C(=O)CCCCCCCC[C@]3(OC)C=C/C(=C(/C(=O)OCc4cccnc4)C(=O)CCCCCCCC1)O3)O2`, the growth was -23.2% (active).

In the case of `CCOC(=O)CSc1nc2sc3c(c2c(=O)n1-c1ccccc1)CCCCC3`, the growth was 97%. The result for `CN1CCN(Cc2ccc(NC(=O)c3cncc(C#Cc4cnc(N)c5ccc(C#N)cc45)c3)cc2C(F)(F)F)CC1` reads 3.96% (active); that for `CCOC(=O)C1=C(c2ccccc2)N=C2SC=C(c3cccc([N+](=O)[O-])c3)N2C1c1ccc(O)cc1` (stereo not drawn), 98.1%; that for `CCn1c2ccccc2c2cc(C(O)c3cccc4ncccc34)ccc21` (stereo not drawn), 8.21% (active). The figure for `Cc1c(Cl)cccc1NC(=O)c1sc2nc3c(cc2c1N)CCCC3` is 20.4%.

The values above are taken from PubChem BioAssay (NCI).
